Measurements published in PubChem BioAssay (NCI).
This is part of a sample that, as a whole, favours compounds with a hit. Of some 79,000 tested, about 15% had one in any assay. No stated cut-off is given here; in the data, active means growth inhibition above about 70%; inactive means the rest.

How the values were obtained:
[1] = NCI Yeast Anticancer Drug Screen. Data for the rad50 strain (AID 155);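 further: 0% = growth of vehicle-only cultures of the same strain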; conditions: S. cerevisiae rad50 strain growth inhibition; at 50.0 µM; hits give high values
Procedure, shortened: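 Yeast carrying a defined DNA repair defect were exposed to test compounds, and growth was compared with vehicle-treated controls to give percent inhibition.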

[2] = NCI Yeast Anticancer Drug Screen. Data for the mec2-1 strain (AID 157); conditions: S. cerevisiae mec2-1 strain, at 50.0 µM, hits give high values
Procedure, shortened: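 Growth inhibition is read against vehicle-treated controls after compound exposure of the mec2-1 yeast strain, which is defective in DNA damage repair or cell cycle control.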

[3] = NCI Yeast Anticancer Drug Screen. Data for the sgs1 mgt1 strain (AID 161);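 further: 0% = growth of cultures given vehicle only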; conditions: S. cerevisiae sgs1 mgt1 strain, at 50.0 µM, hits give high values
Procedure, shortened: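 Yeast cells carrying a defined DNA-repair defect were exposed to test compounds. Growth inhibition was measured relative to vehicle-treated controls.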

[4] = NCI Yeast Anticancer Drug Screen. Data for the cln2 rad14 strain (AID 165);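 further: 0% = growth equal to vehicle treated cultures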; conditions: S. cerevisiae cln2 rad14 strain, at 50.0 µM, hits give high values
Procedure, shortened: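 Growth inhibition, relative to vehicle-treated controls, is the read-out. The test organism is a yeast strain with defined genetic alterations, cln2 rad14.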

[5] = NCI Yeast Anticancer Drug Screen. Data for the bub3 strain (AID 167); conditions: S. cerevisiae bub3 mutant strain, at 50.0 µM, hits give high values
Procedure, shortened: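 Compounds were applied to a genetically altered yeast strain carrying a cell-cycle control defect. Growth inhibition was scored against vehicle-treated controls.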

[6] = NCI Yeast Anticancer Drug Screen. Data for the mlh1 rad18 strain (AID 175); conditions: S. cerevisiae mlh1 rad18 strain growth inhibition; at 50.0 µM; hits give high values
Procedure, shortened: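 Cells of a genetically altered yeast strain, deficient in DNA damage repair, were treated with compound. Their growth was then compared with that of vehicle-treated cultures to give inhibition.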

Measured: growth inhibition

CC1CCP(=O)(c2ccccc2)CC1 (stereo not drawn)
inactive: [1] 8.5% | [2] -10.8% | [3] -7.15% | [4] 6.9% | [5] -7.3% | [6] -35.2%

CC(=O)Nc1ccc(C(=O)N2C(=N)C(C#N)=C(O)/C2=C\c2ccc(Cl)c(Cl)c2)cc1
inactive: [1] -7.3% | [2] -5.7% | [3] -18.4% | [4] 1.3% | [5] -20.8% | [6] 2.15%

O=C(O)c1[nH]c(=O)[nH]c(=O)c1C(=O)O
inactive: [1] -20.6% | [2] 0.55% | [3] -15.1% | [4] 18.8% | [5] -17.6% | [6] -15%

O=C1c2ccccc2C(=O)c2cc(N=Nc3c(O)ccc4ccccc34)ccc21
inactive: [1] 2.05% | [2] 35.9% | [3] -6% | [4] 4.25% | [5] 2.7% | [6] 2.1%

Cc1nc2ccccc2c(=O)n1-c1ccc(-c2nnc(Sc3nnc(-c4ccc(-n5c(C)nc6ccccc6c5=O)cc4)n3-c3ccccc3)n2-c2ccccc2)cc1
inactive: [1] 16.6% | [2] -3.35% | [3] 8.2% | [4] -17.6% | [5] 11.3% | [6] 30.1%

CCOc1cn(C2CC(O)C(CO)O2)c(=O)[nH]c1=O (stereo not drawn)
inactive: [1] -1.35% | [2] 7.75% | [3] -6.95% | [4] -10.9% | [5] -16.2% | [6] 23.6%

CC(=O)NC(CCCCNC(=O)NCCCl)C(=O)NCc1ccccc1 (stereo not drawn)
inactive: [1] 3.3% | [2] -22.8% | [3] -2.85% | [4] 20.8% | [5] -12% | [6] -8.9%

CN(C)c1ccc(NC2COc3ccccc3C2=O)cc1 (stereo not drawn)
inactive: [1] -13.1% | [2] 3.9% | [3] 17.4% | [4] -17.2% | [5] 67% | [6] -6.6%

O=C(O)c1[nH]c2ccccc2c(=O)c1-c1ccccc1
inactive: [1] 11.7% | [2] -31.5% | [3] 0.95% | [4] -14.3% | [5] 1.05% | [6] -19.4%

C=CCOC(=O)C(O)C=C (stereo not drawn)
inactive: [1] 7.9% | [2] -12.3% | [3] 2.3% | [4] 16.4% | [5] -1.6% | [6] 11.6%

COc1ccc(C(C)=O)c(C)c1OC
inactive: [1] 22.6% | [2] 3.65% | [3] 19.6% | [4] 10.4% | [5] -22.2% | [6] 15.2%

O=[N+]([O-])c1ccc2c(c1)C(=Nc1ccc(Cl)cc1)c1ccccc1-2
inactive: [1] -0.95% | [2] -8.6% | [3] -8% | [4] -32% | [5] 24.1% | [6] 5.45%

O=c1[nH]cc(Nc2ccccc2)c(=O)[nH]1
inactive: [1] -1.1% | [2] 2.35% | [3] 4.95% | [4] -35.2% | [5] -29.6% | [6] -9.65%

CSC1=NC=C(C#N)C2=NC(c3ccccc3)NN12 (stereo not drawn)
inactive: [1] -0.3% | [2] -5.55% | [3] -6.6% | [4] -14.2% | [5] 2.8% | [6] 7%

COC(=O)C(Cl)(Cl)c1nc(NC(C)=O)[nH]c(=O)c1Cl
inactive: [1] 0.45% | [2] 13.3% | [3] 3.65% | [4] -20% | [5] -16.4% | [6] 0.45%

S=C1SCN(C2CCCCCCCCCCC2)CN1C1CCCCCCCCCCC1
inactive: [1] -52.5% | [2] -29.1% | [3] -17.9% | [4] -3.7% | [5] -20% | [6] -40.5%

CCN(CC)CCSc1ccnc2cc(Cl)ccc12
inactive: [1] 16.3% | [2] 23.1% | [3] 52.8% | [4] 47.5% | [5] 36% | [6] 21.8%

O=C(Cn1c(C(=O)c2ccccc2)nc2ccccc21)c1ccccc1
inactive: [1] -39.2% | [2] -16.6% | [3] -32.8% | [4] -8.95% | [5] -16.4% | [6] -18%

CCOc1c(C)cc(C(C)c2cc3c(cc2OC)OCO3)cc1C (stereo not drawn)
inactive: [1] 19.2% | [2] 26% | [3] 23.5% | [4] 17.4% | [5] 51.4% | [6] 25.1%

CN(C)C=NCc1ccc2c(c1)OCO2
inactive: [1] 2.05% | [2] -24% | [3] -13.2% | [4] 2.7% | [5] 1.5% | [6] -17%

CC(C)(C)CC(C)(C)Nc1ccc(C(N)=O)cc1
inactive: [1] -2.35% | [2] 15.2% | [3] -20.9% | [4] -8.2% | [5] 7.7% | [6] 9.6%

CC(C)CCOC(=S)S
inactive: [1] 35.2% | [2] 17.9% | [3] -22.6% | [4] -5.8% | [5] 34.2% | [6] -38.4%

c1cc(N2CCOCC2)ccc1Cc1ccc(N2CCOCC2)cc1
inactive: [1] -13.2% | [2] 0.9% | [3] -4.1% | [4] 0.45% | [5] -17.6% | [6] -13.1%

CC1=CC2=NCC(O)CN2C=C1 (stereo not drawn)
inactive: [1] -4.2% | [2] 28.6% | [3] 9.25% | [4] 12.8% | [5] 14.4% | [6] 2.2%

O=C1c2ccccc2CCC12OC2c1ccncc1 (stereo not drawn)
inactive: [1] 12.1% | [2] 27.1% | [3] 25% | [4] 6.75% | [5] 39.4% | [6] 29.6%

C#CC(C)(O)CCCCCCC (stereo not drawn)
inactive: [1] 18.3% | [2] -27.1% | [3] 4% | [4] -22.8% | [5] -12.4% | [6] 5%

Nc1cccc(/C=C/c2cccc([N+](=O)[O-])c2)c1
inactive: [1] 18.2% | [2] 37.5% | [3] 12.8% | [4] 4% | [5] 60.3% | [6] 30.2%

COC(=O)c1ncn(C(C(=O)OC)C(=O)OC)c1O
inactive: [1] -5.6% | [2] -6.75% | [3] -4.75% | [4] -14.4% | [5] -5.1% | [6] -10.8%

Cc1cccc(C)c1NC(=O)OC(C)C
inactive: [1] 4.8% | [2] 5.65% | [3] -28.3% | [4] -32.5% | [5] 11.8% | [6] -12.7%

Cn1cc(C2(C)CC(C)(C)c3c2n(C)c2ccccc32)c2ccccc21 (stereo not drawn)
inactive: [1] 0.3% | [2] -16.1% | [3] -12.2% | [4] 7.15% | [5] -17.9% | [6] 2.95%

COC(=O)N/N=C(/C)c1ccco1
inactive: [1] 8.75% | [2] 27.9% | [3] 3.55% | [4] 1.55% | [5] 14.8% | [6] 16.2%

C=CN1C(=O)c2ccccc2C1=O
inactive: [1] -12.8% | [2] -12.4% | [3] -8.95% | [4] 6.3% | [5] -6.5% | [6] -24%

Cc1nc(C)c(CC#N)s1
inactive: [1] -9.25% | [2] -10% | [3] -1.75% | [4] -15.1% | [5] -2% | [6] 13.7%

OC1(c2ccccc2)c2ccccc2Oc2cc(Cl)ccc21 (stereo not drawn)
inactive: [1] 9.4% | [2] -0.85% | [3] 2.8% | [4] 10.3% | [5] 2.15% | [6] 45.8%

COC(=O)c1ccccc1N=NNc1ccc2c(=O)c3ccccc3[nH]c2c1
inactive: [1] 23.8% | [2] 1.7% | [3] 22.1% | [4] 34.5% | [5] 11.6% | [6] 66%

Cc1nc2cccc([N+](=O)[O-])c2n1CCCN(C)C
inactive: [1] 1.7% | [2] 6.5% | [3] 11.9% | [4] -8.9% | [5] 18.3% | [6] 10.1%

CCCCCCCNc1nc(N)nc(Cl)n1
inactive: [1] -0.15% | [2] -4.6% | [3] 5.75% | [4] 8.75% | [5] -9.4% | [6] 10.9%

C1CCCCCC2=C(CCCC1)CCCO2
inactive: [1] 7.4% | [2] -7.5% | [3] 2.35% | [4] -19.3% | [5] 10.2% | [6] 0.2%
